This note sets out measurements from PubChem BioAssay (EPA / NIEHS).

Records with an inconclusive call do not appear. Activity calls are given as the source filed them. How the source made its calls, unless noted: active means hit-call score of the fitted dose curve at least 0.9, where 1 is the maximum; inactive means score below 0.9.

Assay [1] concerns the target Glucocorticoid receptor (Homo sapiens) (UniProt P04150). Briefly: ATG_GR_TRANS: Attagene TRANS-FACTORIAL HepG2 Assay for human Glucocorticoid Receptor (GR) (AID 2282978; active means hit-call score of the fitted dose curve at least 0.9, where 1 is the maximum;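 further: activators score as hits since higher reporter transcript over DMSO is fitted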). The note with it: HepG2 Attagene TRANS GR reporter, mRNA transcription. The essentials: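 Transiently transfected HepG2 cells express chimeric NR-GAL4 proteins acting on GAL4-UAS reporter units. Compounds are applied for 24 h. mRNA induction over DMSO is measured by capillary electrophoresis.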

Assay [2] addresses Bile acid receptor (Homo sapiens) (UniProt Q96RI1). Put plainly: ATG_FXR_TRANS: Attagene TRANS-FACTORIAL HepG2 Assay for Farnesoid X Receptor (FXR) (AID 2282979; active means hit-call score of the fitted dose curve at least 0.9, where 1 is the maximum;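 further: hits raise reporter mRNA above DMSO so AC50 marks FXR activation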). Conditions: HepG2 Attagene TRANS FXR-GAL4 reporter transcription. The essentials:
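HepG2 cells were transiently transfected with GAL4-UAS reporters driven by chimeric NR-Gal4 proteins and dosed for 24 h. Reporter mRNA was quantified by RT-PCR, fluorescent labelling, HpaI digestion and capillary electrophoresis, with gain of signal scored versus DMSO.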

Assay [3] concerns the target Oxysterols receptor LXR-alpha (Homo sapiens) (UniProt Q13133). Put plainly: ATG_LXRa_TRANS: Attagene TRANS-FACTORIAL HepG2 Assay for human Liver X Receptor alpha (LXRa) (AID 2282980; active means hit-call score of the fitted dose curve at least 0.9, where 1 is the maximum). Conditions: HepG2 Attagene TRANS reporter, LXRa transactivation. In short, it runs like this:
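HepG2 cells transiently transfected with GAL4-UAS reporter units for chimeric NR-Gal4 proteins, exposed to chemicals for 24 h. Reporter mRNA quantified by RT-PCR and capillary electrophoresis; gain of signal fitted relative to DMSO.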

The target of assay [4] is Oxysterols receptor LXR-beta (Homo sapiens) (UniProt P55055). Briefly: ATG_LXRb_TRANS: Attagene TRANS-FACTORIAL HepG2 Assay for human Liver X Receptor beta (LXRb) (AID 2282981; active means hit-call score of the fitted dose curve at least 0.9, where 1 is the maximum). Conditions: HepG2 Attagene TRANS GAL4-LXRb reporter, mRNA. In short, it runs like this: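 HepG2 cells transiently transfected with GAL4-UAS reporter units for chimeric NR-Gal4 proteins, dosed for 24 h. Reporter transcripts measured by RT-PCR and capillary electrophoresis; gain-of-signal fitting relative to DMSO.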

Assay [5] has as its target Hepatocyte nuclear factor 4-alpha (Homo sapiens) (UniProt P41235). Briefly: ATG_HNF4a_TRANS: Attagene TRANS-FACTORIAL HepG2 Assay for human Hepatocyte Nuclear Factor 4 alpha (HNF4a) (AID 2282982; active means hit-call score of the fitted dose curve at least 0.9, where 1 is the maximum). Conditions: HepG2 HNF4a transactivation reporter, mRNA readout. In short, it runs like this:
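HepG2 cells transiently transfected with HNF4a-Gal4 chimera and GAL4-UAS reporter units, dosed for 24 h. Reporter mRNA measured by RT-PCR, fluorescent primer extension and capillary electrophoresis; gain-of-signal fitted relative to DMSO.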

Assay [6] can be described thus: ATG_M_32_TRANS: Attagene TRANS-FACTORIAL HepG2 Assay for M32 Transcription Factor (Internal Marker) (AID 2282984; active means hit-call score of the fitted dose curve at least 0.9, where 1 is the maximum;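 further: transcript level of a background control reporter unit measured by RT-PCR and capillary electrophoresis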). The note with it: HepG2 Attagene TRANS M32 internal marker reporter. The essentials: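 HepG2 cells transiently transfected with GAL4-UAS reporter units, dosed for 24 hours. Reporter mRNA quantified by RT-PCR, 6-FAM labelling, HpaI digestion and capillary electrophoresis; internal-marker signal fitted upward relative to DMSO.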

Assay [7] concerns the target Nuclear receptor subfamily 4 group A member 2 (Homo sapiens) (UniProt P43354). Put plainly: ATG_NURR1_TRANS: Attagene TRANS-FACTORIAL HepG2 Assay for human Nuclear Receptor Related Protein 1 (NURR1) (AID 2282985; active means hit-call score of the fitted dose curve at least 0.9, where 1 is the maximum). The note with it: HepG2 Attagene TRANS reporter, mRNA readout. In short, it runs like this:
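HepG2 cells transiently transfected with NURR1-Gal4 chimera and GAL4-UAS reporter units; after 24 hr compound exposure, reporter mRNA quantified by RT-PCR and capillary electrophoresis; gain of signal fitted against DMSO.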

Assay [8] has as its target Transcriptional activator Myb (Homo sapiens) (UniProt P10242). Briefly: ATG_Myb_CIS: Attagene CIS-FACTORIAL HepG2 Assay for human Myeloblastosis (Myb) Proto-Oncogene Transcription Factor (AID 2282986). The note with it: HepG2 Attagene CIS-FACTORIAL Myb reporter transcription; actives raise or lower the signal. The essentials:
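Using HepG2 liver cells bearing transiently transfected cis-promoter reporter constructs, the assay measures induction or loss of reporter mRNA after 24 hours of dosing. Detection used fluorescently labeled RT-PCR products separated by capillary electrophoresis.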

For assay [9], the target named is Nuclear respiratory factor 1 (Homo sapiens) (UniProt Q16656). Briefly: ATG_NRF1_CIS: Attagene CIS-FACTORIAL HepG2 Assay for human Nuclear Respiratory Factor 1 (NRF1) Orphan Gene (AID 2282987). Conditions: HepG2 NRF1 cis-element reporter, Attagene multiplex; actives raise or lower the signal. The essentials:
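Reporter mRNA induction or loss in HepG2 cells after 24 h dosing; cis-regulated reporter constructs report endogenous transcription-factor activity. Quantified by RT-PCR/capillary electrophoresis fluorescence, DMSO-referenced.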

Assay [10] in a line: ATG_NFI_CIS: Attagene CIS-FACTORIAL HepG2 Assay for human Nuclear Factor I (NFI) (AID 2282989). Conditions: HepG2 cis-regulatory reporter, NFI response element transcription; actives raise or lower the signal. In short, it runs like this: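 Cells: human liver HepG2, transiently transfected with promoter-regulated reporter transcription units. Exposure 24 h. Detection: fluorescent RT-PCR products separated by capillary electrophoresis, normalised to DMSO negative control.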

A short description of assay [11]: ATG_NF_kB_CIS: Attagene CIS-FACTORIAL HepG2 Assay for human Nuclear Factor Kappa B (NF-kB) (AID 2282991). The note with it: HepG2 Attagene cis-factorial NF-kB reporter mRNA; actives raise or lower the signal. The essentials:
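DMSO served as negative control and baseline for bidirectional curve fitting. Transiently transfected HepG2 cells were dosed for 24 h, then reporter transcripts were measured by RT-PCR with capillary electrophoresis detection.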

A short description of assay [12]: ATG_NRF2_ARE_CIS: Attagene CIS-FACTORIAL HepG2 Assay for human Nuclear Factor Erythroid 2 Related Factor 2 (NFR2) response to Antioxidant Response Elements (ARE) (AID 2282992).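 On AC50: reporter mRNA level measured by RT-PCR and capillary electrophoresis fluorescence.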 The note with it: HepG2 Attagene ARE/NRF2 reporter, transcription factor activity; actives raise or lower the signal. The essentials: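 HepG2 cells transiently transfected with multiplexed cis-regulated reporter transcription units measure endogenous transcription factor activity. Reporter mRNA at 24 h is quantified by RT-PCR, fluorescent labelling and capillary electrophoresis, with bidirectional fitting relative to DMSO.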

The nature of assay [13]: ATG_Oct_MLP_CIS: Attagene CIS-FACTORIAL HepG2 Assay for human Octamer-Binding Transcription Factor (Oct) (AID 2282993). The note with it: HepG2 Attagene cis-factorial Oct reporter, mRNA; actives raise or lower the signal. In short, it runs like this: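 HepG2, transient MRTU transfection, cis promoter elements; 24 h dosing; RT-PCR/CE fluorescence read-out of reporter mRNA; fit both directions vs DMSO.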

For assay [14], the target named is Cellular tumor antigen p53 (Homo sapiens) (UniProt P04637). Put plainly: ATG_p53_CIS: Attagene CIS-FACTORIAL HepG2 Assay for human p53 Transcription Factor (AID 2282994). Conditions: HepG2 p53 cis-element reporter, Attagene mRNA; actives raise or lower the signal. The essentials:
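HepG2 cells transiently transfected with multiplexed cis-regulated reporter transcription units read endogenous TF activity. After 24 h compound exposure, reporter mRNA was quantified by RT-PCR, fluorescent labelling, HpaI digestion and capillary electrophoresis; bidirectional fits versus DMSO baseline.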

The nature of assay [15]: BSK_3C_TissueFactor: BioMAP Diversity Plus: 3C Assay for Tissue Factor Biomarker Activity (AID 2282997). The note with it: BioMAP 3C HUVEC, tissue factor biomarker readout; actives raise or lower the signal. The essentials:
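HUVEC were treated 24 h, then surface tissue factor measured by ELISA and fitted bidirectionally against DMSO. Parallel SRB total-protein staining assessed overt cytotoxicity at the same time point.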

Assay [16] in a line: BSK_3C_uPAR: BioMAP Diversity Plus: 3C Assay for Urokinase-type plasminogen activator receptor (uPAR) Biomarker Activity (AID 2282998). Conditions: BioMAP 3C HUVEC, uPAR biomarker ELISA; actives raise or lower the signal. The essentials: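 A multiplexed primary-cell system built on human umbilical vein endothelium was used, with chemical present for 24 h before reading. Cell-surface uPAR was detected by ELISA; signal change in either direction counted against DMSO.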

Assay [17] can be described thus: ATG_M_06_TRANS: Attagene TRANS-FACTORIAL HepG2 Assay for M06 Transcription Factor (Internal Marker) (AID 2282983; active means hit-call score of the fitted dose curve at least 0.9, where 1 is the maximum;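 further: reporter transcript level by RT-PCR then capillary electrophoresis fluorescence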). Conditions: HepG2 Attagene TRANS M06 internal marker reporter. The essentials:
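HepG2 cells transiently transfected with GAL4-UAS multiple reporter units, dosed 24 h. Reporter RNA reverse-transcribed, PCR-amplified, 6-FAM-labeled, HpaI-digested and quantified by capillary electrophoresis; this internal-marker signal fitted upward relative to DMSO.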

For assay [18], the target named is Myc proto-oncogene protein (Homo sapiens) (UniProt P01106). Briefly: ATG_Myc_CIS: Attagene CIS-FACTORIAL HepG2 Assay for human Myelocytomatosis (Myc) Proto-Oncogene Transcription Factor (AID 2282990). Conditions: HepG2, Attagene cis-reporter transcription factor activity; actives raise or lower the signal. The essentials:
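Read-out: fluorescent reporter mRNA fragments resolved by capillary electrophoresis after RT-PCR. Human HepG2 liver cells carried transfected cis-element reporter units and were dosed for 24 h. Gain or loss of signal fitted relative to DMSO baseline.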

Sequence of Bile acid receptor (Homo sapiens) (Q96RI1 whole entry, looked up, the tested form may be a part): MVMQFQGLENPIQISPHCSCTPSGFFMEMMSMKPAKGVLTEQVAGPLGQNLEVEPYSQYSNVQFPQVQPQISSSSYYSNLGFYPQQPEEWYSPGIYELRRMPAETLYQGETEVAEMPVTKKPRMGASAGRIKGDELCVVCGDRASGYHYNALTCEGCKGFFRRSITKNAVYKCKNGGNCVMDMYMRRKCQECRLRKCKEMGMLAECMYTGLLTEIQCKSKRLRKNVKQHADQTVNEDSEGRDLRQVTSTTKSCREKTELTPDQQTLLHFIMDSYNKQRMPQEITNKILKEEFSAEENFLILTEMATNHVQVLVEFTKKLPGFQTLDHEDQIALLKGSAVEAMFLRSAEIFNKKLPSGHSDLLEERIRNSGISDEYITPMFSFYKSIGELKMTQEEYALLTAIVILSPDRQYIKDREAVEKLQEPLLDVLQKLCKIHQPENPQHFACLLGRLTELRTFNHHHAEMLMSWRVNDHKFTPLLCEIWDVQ
Sequence of Nuclear respiratory factor 1 (Homo sapiens) (Q16656 whole entry, looked up): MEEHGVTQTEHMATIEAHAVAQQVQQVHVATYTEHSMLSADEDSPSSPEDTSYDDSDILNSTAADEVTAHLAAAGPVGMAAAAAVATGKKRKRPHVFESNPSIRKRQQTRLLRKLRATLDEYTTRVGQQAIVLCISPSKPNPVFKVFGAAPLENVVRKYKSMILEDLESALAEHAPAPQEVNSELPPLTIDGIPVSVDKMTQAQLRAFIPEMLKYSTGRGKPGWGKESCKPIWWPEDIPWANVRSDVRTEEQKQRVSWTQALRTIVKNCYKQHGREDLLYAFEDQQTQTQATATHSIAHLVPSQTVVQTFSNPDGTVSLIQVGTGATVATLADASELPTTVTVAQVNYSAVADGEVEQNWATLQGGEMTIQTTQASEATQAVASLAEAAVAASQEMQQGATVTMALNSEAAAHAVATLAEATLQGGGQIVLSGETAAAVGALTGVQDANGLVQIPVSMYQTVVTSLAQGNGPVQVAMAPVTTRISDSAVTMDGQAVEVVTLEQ
Sequence of Glucocorticoid receptor (Homo sapiens) (P04150 whole entry, looked up, the tested form may be a part): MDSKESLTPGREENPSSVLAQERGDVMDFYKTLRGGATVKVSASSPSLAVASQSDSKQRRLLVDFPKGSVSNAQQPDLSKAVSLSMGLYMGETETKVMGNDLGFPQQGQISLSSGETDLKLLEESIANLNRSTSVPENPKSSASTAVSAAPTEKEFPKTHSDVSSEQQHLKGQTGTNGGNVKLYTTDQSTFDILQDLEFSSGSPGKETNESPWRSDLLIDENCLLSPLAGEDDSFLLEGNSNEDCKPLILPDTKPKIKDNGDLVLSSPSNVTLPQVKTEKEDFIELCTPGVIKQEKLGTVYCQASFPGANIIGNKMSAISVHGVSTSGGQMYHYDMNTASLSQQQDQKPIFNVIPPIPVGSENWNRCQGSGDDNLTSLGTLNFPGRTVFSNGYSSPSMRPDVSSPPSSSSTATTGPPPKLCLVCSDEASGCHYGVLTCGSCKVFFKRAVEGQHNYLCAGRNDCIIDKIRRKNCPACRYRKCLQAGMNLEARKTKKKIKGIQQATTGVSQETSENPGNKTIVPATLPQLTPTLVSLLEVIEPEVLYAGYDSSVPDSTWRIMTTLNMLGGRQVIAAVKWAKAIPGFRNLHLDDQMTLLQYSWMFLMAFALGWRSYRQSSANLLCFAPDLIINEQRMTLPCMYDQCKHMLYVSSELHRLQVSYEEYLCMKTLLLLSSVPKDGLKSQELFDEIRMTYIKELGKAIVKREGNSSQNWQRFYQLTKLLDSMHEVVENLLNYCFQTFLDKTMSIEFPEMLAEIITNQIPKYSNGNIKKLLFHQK
Sequence of Nuclear receptor subfamily 4 group A member 2 (Homo sapiens) (P43354 whole entry, looked up, the tested form may be a part): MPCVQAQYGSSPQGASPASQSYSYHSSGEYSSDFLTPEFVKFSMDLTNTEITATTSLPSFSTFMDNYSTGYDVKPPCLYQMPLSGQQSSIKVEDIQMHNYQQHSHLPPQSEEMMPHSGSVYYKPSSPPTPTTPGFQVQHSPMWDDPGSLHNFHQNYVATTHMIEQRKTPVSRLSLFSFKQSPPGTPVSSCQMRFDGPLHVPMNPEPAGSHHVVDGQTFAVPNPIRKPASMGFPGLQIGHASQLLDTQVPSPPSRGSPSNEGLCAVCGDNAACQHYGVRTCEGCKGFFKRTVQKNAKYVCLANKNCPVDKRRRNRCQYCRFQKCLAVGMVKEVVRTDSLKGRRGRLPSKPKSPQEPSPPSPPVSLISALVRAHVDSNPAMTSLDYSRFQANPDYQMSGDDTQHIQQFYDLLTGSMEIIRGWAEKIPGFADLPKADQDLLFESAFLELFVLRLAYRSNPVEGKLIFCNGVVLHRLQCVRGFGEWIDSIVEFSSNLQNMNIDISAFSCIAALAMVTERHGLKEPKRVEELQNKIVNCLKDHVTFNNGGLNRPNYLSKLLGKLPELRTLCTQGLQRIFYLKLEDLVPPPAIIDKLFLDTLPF
Sequence of Cellular tumor antigen p53 (Homo sapiens) (P04637 whole entry, looked up): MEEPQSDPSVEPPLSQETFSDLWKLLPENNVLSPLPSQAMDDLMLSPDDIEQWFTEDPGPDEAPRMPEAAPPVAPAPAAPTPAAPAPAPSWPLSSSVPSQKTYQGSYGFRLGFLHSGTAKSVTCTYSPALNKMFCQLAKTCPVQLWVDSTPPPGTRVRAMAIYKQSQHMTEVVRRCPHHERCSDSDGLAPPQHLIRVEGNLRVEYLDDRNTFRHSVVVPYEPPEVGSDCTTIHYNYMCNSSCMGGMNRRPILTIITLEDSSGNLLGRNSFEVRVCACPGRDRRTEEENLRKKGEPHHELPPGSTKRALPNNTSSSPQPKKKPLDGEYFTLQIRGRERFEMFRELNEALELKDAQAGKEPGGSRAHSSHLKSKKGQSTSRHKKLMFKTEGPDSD
Sequence of Oxysterols receptor LXR-beta (Homo sapiens) (P55055 whole entry, looked up, the tested form may be a part): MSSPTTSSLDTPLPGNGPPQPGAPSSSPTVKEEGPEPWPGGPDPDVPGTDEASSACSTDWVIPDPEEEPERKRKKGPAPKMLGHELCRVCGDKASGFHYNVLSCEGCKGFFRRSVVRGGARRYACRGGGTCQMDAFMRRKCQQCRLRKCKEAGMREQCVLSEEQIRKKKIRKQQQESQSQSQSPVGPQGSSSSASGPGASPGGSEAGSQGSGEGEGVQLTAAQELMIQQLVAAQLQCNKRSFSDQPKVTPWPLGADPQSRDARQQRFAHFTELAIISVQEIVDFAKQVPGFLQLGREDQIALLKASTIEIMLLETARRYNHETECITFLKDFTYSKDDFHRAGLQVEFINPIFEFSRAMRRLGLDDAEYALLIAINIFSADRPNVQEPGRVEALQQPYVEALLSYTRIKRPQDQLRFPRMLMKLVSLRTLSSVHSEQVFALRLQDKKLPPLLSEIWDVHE
Sequence of Oxysterols receptor LXR-alpha (Homo sapiens) (Q13133 whole entry, looked up, the tested form may be a part): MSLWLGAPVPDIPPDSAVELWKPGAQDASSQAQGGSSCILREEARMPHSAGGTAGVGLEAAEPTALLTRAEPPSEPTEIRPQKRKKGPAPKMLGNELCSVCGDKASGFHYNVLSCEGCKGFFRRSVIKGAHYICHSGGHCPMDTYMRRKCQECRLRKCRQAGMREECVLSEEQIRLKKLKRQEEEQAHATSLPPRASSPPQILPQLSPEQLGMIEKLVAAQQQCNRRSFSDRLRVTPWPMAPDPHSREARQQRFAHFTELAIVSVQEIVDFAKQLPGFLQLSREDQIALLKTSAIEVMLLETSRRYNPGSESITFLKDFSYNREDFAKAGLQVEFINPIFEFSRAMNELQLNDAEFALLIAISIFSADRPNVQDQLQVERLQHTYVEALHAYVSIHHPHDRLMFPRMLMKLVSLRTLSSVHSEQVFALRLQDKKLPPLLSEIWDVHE
Sequence of Transcriptional activator Myb (Homo sapiens) (P10242 whole entry, looked up): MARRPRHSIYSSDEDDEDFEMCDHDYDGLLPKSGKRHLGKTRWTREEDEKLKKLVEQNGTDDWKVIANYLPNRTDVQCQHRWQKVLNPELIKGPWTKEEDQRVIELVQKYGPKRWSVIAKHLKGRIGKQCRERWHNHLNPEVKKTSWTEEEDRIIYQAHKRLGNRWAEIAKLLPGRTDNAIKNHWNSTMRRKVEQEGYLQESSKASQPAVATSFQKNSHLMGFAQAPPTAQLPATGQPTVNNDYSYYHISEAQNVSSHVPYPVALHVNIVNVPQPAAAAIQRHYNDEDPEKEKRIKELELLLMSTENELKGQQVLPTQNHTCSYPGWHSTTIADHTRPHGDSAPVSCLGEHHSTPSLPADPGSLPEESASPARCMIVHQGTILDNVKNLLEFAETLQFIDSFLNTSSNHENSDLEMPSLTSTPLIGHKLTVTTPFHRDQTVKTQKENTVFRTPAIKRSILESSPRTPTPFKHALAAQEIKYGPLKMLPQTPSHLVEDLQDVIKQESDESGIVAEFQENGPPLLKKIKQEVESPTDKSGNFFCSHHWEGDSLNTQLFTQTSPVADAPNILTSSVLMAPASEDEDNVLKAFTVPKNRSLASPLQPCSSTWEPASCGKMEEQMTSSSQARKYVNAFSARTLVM
Sequence of Hepatocyte nuclear factor 4-alpha (Homo sapiens) (P41235 whole entry, looked up, the tested form may be a part): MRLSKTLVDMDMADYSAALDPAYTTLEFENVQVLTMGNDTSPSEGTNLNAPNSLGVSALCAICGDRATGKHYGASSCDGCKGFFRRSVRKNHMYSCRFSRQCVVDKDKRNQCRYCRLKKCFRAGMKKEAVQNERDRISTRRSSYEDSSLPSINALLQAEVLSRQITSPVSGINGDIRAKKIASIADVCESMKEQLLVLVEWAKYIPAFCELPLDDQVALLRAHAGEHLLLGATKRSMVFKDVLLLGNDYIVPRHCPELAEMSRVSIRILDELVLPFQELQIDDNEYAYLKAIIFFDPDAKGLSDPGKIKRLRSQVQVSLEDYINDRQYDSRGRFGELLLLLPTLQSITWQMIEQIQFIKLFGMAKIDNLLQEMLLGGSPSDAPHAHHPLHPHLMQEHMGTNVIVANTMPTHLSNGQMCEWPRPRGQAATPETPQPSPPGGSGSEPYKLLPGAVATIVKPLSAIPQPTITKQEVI

Regarding `CO/N=C(/C1=NOCCO1)c1ccccc1Oc1ncnc(Oc2ccccc2Cl)c1F`, the result in assay [1], in assay [2], in assay [3], in assay [4], in assay [5] and in assay [6] was inactive. Further, the molecule was called inactive in assay [7], in assay [8], in assay [10], in assay [11], in assay [14] and in [15]. For the same molecule, the AC50 in [9] is 5.54 µM (active); in assay [12], 0.946 µM (active); in assay [13], 0.833 µM (active); in assay [16], 5.95 µM (active).
As for `CCOP(=O)(OCC)Oc1nc(Cl)c(Cl)cc1Cl`, the molecule was called inactive in assay [1], in assay [3], in [4], in assay [17], in [6] and in [7]. Besides, the molecule was called inactive in assay [8], in assay [9], in [10], in assay [18], in assay [11] and in assay [14]. In addition, the outcome in assay [15] was inactive. The figures for the AC50 in [12], in assay [13] and in [16] were 33.4 µM (active), 50 µM (active) and 20 µM (active), respectively.
For `Cc1nc(N(C)C)nc(OC(=O)N(C)C)c1C`, the molecule was called inactive in assay [1], in assay [2], in assay [7], in assay [8], in assay [9] and in [10]. Further, the molecule was called inactive in assay [12], in assay [13], in [15] and in assay [16].
Take `CS(=O)(=O)c1ccc(C(=O)C2C(=O)CCCC2=O)c([N+](=O)[O-])c1`: the call in [1], in assay [2], in [3], in [4], in assay [5] and in [17] was inactive. For the same molecule, the call in assay [6], in assay [7], in [8], in assay [9], in assay [10] and in assay [11] was inactive. Moreover, the molecule was called inactive in assay [12], in [13], in assay [14], in [15] and in assay [16].
